Most compounds without a hit are left out; they make up all but 17% or so of the library.
DT40 TDP1 no CPT: qHTS for Inhibitors of human tyrosyl-DNA phosphodiesterase 1 (TDP1): qHTS in cells in absence of CPT; DT40 Tdp1-/- hTDP1 cells, no CPT, ATP luminescence, 48 h; Potency, µM (series often up to 46.2 µM), for the others: at the top dose activity change, negative = growth inhibition, usual class: inhibitors; hit rate 15% among 420,000; AID 686978, 2013; also: % is scaled to controls: 0 for no effect and ±100 for the full control effect; nearly all actives have a fitted effect of over 55% in size
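Growth kinetics read by CellTiter-Glo luminescence after ≥48 hr at 37 °C. Cells: DT40 Tdp1-/- stably carrying human TDP1, 400 per well, compound exposure in the absence of CPT (DMSO vehicle).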
HT1080-NT tox: qHTS for induction of synthetic lethality in tumor cells producing 2HG: qHTS for the HT-1080-NT fibrosarcoma cell line | HT-1080-NT fibrosarcoma viability, CellTiter-Glo ATP luminescence, 48 h | Potency, µM (titrated, usually from 46.1 µM), inactives show top-dose activity, negative = less viability, actives largely listed as cytotoxic | hit rate 1.6% among 360,000;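 also: NT is the 2HG producing partner of a matched IDH1 knockdown line; 0% = DMSO-treated cells and -100% = media-only wells without cells; nearly all actives have a fitted effect of over 55% in size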
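HT-1080-NT; 750 cells/well; 5% FBS RPMI; 48 h compound, 37 degrees C; CellTiter-Glo luminescence; curve fitting and curve-class assignment.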
DT40 TDP1 CPT: qHTS for Inhibitors of human tyrosyl-DNA phosphodiesterase 1 (TDP1): qHTS in cells in presence of CPT; chicken DT40 Tdp1-/-;hTDP1 cells + 20 nM CPT, ATP luminescence, 48 h; Potency, µM (doses to about 46.2 µM), inactives show at the top dose activity change, negative = growth inhibition, hits mostly inhibitors; hit rate 12% among 420,000; also: % is scaled to controls: 0 for no effect and ±100 for the full control effect; nearly all actives have a fitted effect of over 55% in size
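Cell growth measured by CellTiter-Glo luminescence after a minimum 48 h, 37 C compound exposure with 20 nM CPT in Tdp1-knockout DT40 cells stably expressing hTDP1, seeded 400/well; qHTS titration format.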
HT1080 IDH1KD tx: qHTS for induction of synthetic lethality in tumor cells producing 2HG: qHTS for the HT-1080-IDH1KD cell line; HT-1080 IDH1 knockdown viability, ATP luminescence, 48 h; Potency, µM (doses to about 46.1 µM), for the others: at the highest dose activity, negative = toxicity, hits mostly cytotoxic; hit rate 2% among 360,000;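 also: 0% = DMSO wells and -100% = cell-free medium wells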
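After a 2 h attachment period, IDH1KD HT-1080 cells took pin-transferred compound for 48 h at 37 °C; ATP-based luminescence after 10 min room-temperature reagent incubation reported viability.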
TGFb SMAD3 inh: qHTS for Inhibitors of TGF-b | HepG2 CAGA-GFP TGF-b/SMAD3 reporter, GFP fluorescence, 18 h; TGF-beta stimulated, 500 pg/mL final | Potency, µM (doses to about 46.1 µM), for inactives: at the top dose activity, negative = inhibition, actives largely listed as inhibitors | hit rate 1.2% among 410,000; also: % is scaled to controls: 0 for no effect and ±100 for the full control effect; nearly all actives have a fitted effect of over 65% in size
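Per well, imaged GFP fluorescence of HEPG2 CAGA-GFP cells gives the signal; cells get compound, then TGF-beta (500 pg/mL final), 18 h at 37 degrees C; %Activity versus -TGF-beta and +DMSO controls.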
HepG2 viability: qHTS for Inhibitors of TGF-b: Cytotox Counterscreen. HepG2 CAGA-GFP viability, ATP luminescence, 18 h. Potency, µM (doses to about 46.1 µM), for inactives: at the highest dose activity change, negative = cytotoxicity, usual class: cytotoxic. hit rate 0.76% among 410,000
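HepG2 CAGA-GFP cells (1000/well, DMEM with 1% FBS) received compound, then TGF-beta at 500 pg/mL final, and were incubated 18 hours at 37 degrees C. Viability was read by CellTiter-Glo luminescence. Media-only wells were set as complete cell-killing and DMSO as no toxicity.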
Numbers without * were called inactive; u = inconclusive; x = not tested or not shown; [ ] = another dose, or the depositor's remark. Calls follow the shape of the dose curve; as a rule, active = well fitted curve in the direction sought with a large enough effect; inconclusive = small, poorly fitted or top-dose-only effect, or another doubt; inactive = no such curve, though single readings can be large; an effect the other way counts as inactive or inconclusive. Potency is read from the fitted curve at half-maximal effect.

SMILES	DT40 TDP1 no CPT	HT1080-NT tox	DT40 TDP1 CPT	HT1080 IDH1KD tx	TGFb SMAD3 inh	HepG2 viability
O=C(NCCc1ccccc1)C1CCC(Cn2c(=O)c3ccccc3n(Cc3cccc(F)c3)c2=O)CC1 (stereo not drawn)	u	7%	u	6%	1%	7%
Cc1ccc(S(=O)(=O)c2nc(-c3cccc(C)c3)oc2N2CCCCC2)cc1	23µM*	x	u	x	-18%	-31%
CCc1ccc(S(=O)(=O)Nc2cccc(-c3ccc4nncn4n3)c2)s1	15µM*	u	u	u	3%	-14%
CC(C)CN(Cc1cc(=O)oc2cc3c(cc12)CCCC3)CC(C)C	21µM*	-3%	u	5%	2%	28%
Cc1noc(C)c1C(=O)OCC(=O)/C=C1/N(C)c2ccccc2C1(C)C	12µM*	6%	u	0%	18%	23%
CCN(CC)S(=O)(=O)c1ccc(C)c(C(=O)Oc2cccc(-c3cnc4ccccc4n3)c2)c1	21µM*	12%	u	8%	0%	15%
Cc1nn(-c2ccccc2)c2sc(C(=O)Nc3cccc(Br)c3)cc12	u	x	u	x	-13%	6%
O=C(Nc1ccc(F)cc1)N(Cc1cccs1)Cc1cc2cc3c(cc2[nH]c1=O)OCO3	16µM*	-13%	u	-11%	u	-1%
Cc1cccc(N2CCN(C(=O)c3[nH]c(C(F)(F)F)nc3-c3ccccc3)CC2)c1C	1.3µM*	u	1.3µM*	0.58µM*	u	-6%
Cc1ccc(C2N=C(Nc3nc4ccccc4o3)NC3=C2C(=O)CC(C)(C)C3)cc1 (stereo not drawn)	4.5µM*	x	7.1µM*	x	1%	6%
Cc1ccccc1-c1ccc2c(c1)O[C@@H](CN(C)C(=O)Nc1ccc(C(F)(F)F)cc1)[C@H](C)CN([C@@H](C)CO)S2(=O)=O	13µM*	16µM*	21µM*	16µM*	u	-43%
CC(=O)Nc1ccc(S(=O)(=O)NCC2CCC(C(=O)N3CC(C)CC(C)C3)CC2)cc1 (stereo not drawn)	u	-19%	-6%	-4%	4%	-32%
O=C(CCN=C1NS(=O)(=O)c2ccccc21)OCc1nnc(-c2ccccc2)o1	0%	7%	15%	1%	-12%	-16%
O=S(=O)(NCc1ccccc1)c1cccs1	-43%	6%	0.082µM*	-5%	-1%	-28%
CCCCCCc1cc2cc(S(=O)(=O)c3ccc(Cl)cc3)c(=O)oc2cc1O	u	0%	u	2%	11µM*	-59%
CN(C)CCC(C(=O)c1ccccc1)c1ccncc1 (stereo not drawn)	-10%	18%	-25%	14%	3%	-6%
COc1ccc(C2CC(=O)c3cc(-c4nc(-c5ccc(Cl)cc5)cs4)c(=O)[nH]c3C2)cc1 (stereo not drawn)	-27%	x	-6%	x	30%	0%
CCOC(=O)c1sc(NC(=O)C(CC)Sc2nnc3c4ccccc4n(CC)c3n2)nc1C (stereo not drawn)	u	7%	6.5µM*	7%	3%	-5%
N#CCCn1c(SCC(=O)c2c[nH]c3ccccc23)nc2ccccc21	18µM*	-14%	23µM*	-9%[9.24 µM]	9%	-6%
CCSS(=O)(=O)c1cccc2cccnc12	u	33µM*	15µM*	u	u	-147%
COc1ccc(S(=O)(=O)NCCS(=O)(=O)N2CCN(c3ccccc3)CC2)cc1C	23µM*	x	18µM*	x	u	0%
Oc1ccc(Cc2ccccc2)c2cccnc12	2.1µM*	u	4.6µM*	u	-20%	-5%
O=C(O)c1cccc(NC(=O)c2cn(-c3ccccc3)nc2-c2ccc(F)cc2)c1	-3%	-3%	-1%	-2%	0%	29%
Fc1cccc(Cc2c(-c3ccco3)nc3ccc(Cl)cn23)c1	u	u	u	u	u	-51%
CCCCN(CC)C(=O)C1CCCN(c2ncnc3c2nc2n3CCCCC2)C1 (stereo not drawn)	21µM*	x	u	x	-21%	2%
SMILES	DT40 TDP1 no CPT	HT1080-NT tox	DT40 TDP1 CPT	HT1080 IDH1KD tx	TGFb SMAD3 inh	HepG2 viability
CC1=C(C(=O)OC2CCCC2)C(c2c(Cl)cccc2Cl)CC(=O)N1 (stereo not drawn)	26µM*	x	u	x	u	-28%
CCCN1C(C(=O)c2ccccc2)=C(OC(=O)C(C)(C)C)c2ccccc2S1(=O)=O	5.2µM*	x	4.1µM*	x	u	-59%
O=C(c1ccc2c(=O)n(CCc3ccccc3)c(=O)[nH]c2c1)N1CCN(C(=O)c2ccco2)CC1	11µM*	10%	13µM*	21%	x	x
CN(C)C(CNC(=O)c1ccc2c(=O)n(-c3ccccc3F)c(=S)[nH]c2c1)Cc1ccccc1 (stereo not drawn)	18µM*	0%	26µM*	-25%	-6%	-28%
COc1ccccc1N1CCN(c2nc(CNC(=O)c3cc(C)oc3C)nc3ccccc23)CC1	u	x	-20%[9.04 µM]	x	x	x
COc1cc(C(=O)Nc2ccc(-c3nc4ccccc4o3)c(O)c2)cc(OC)c1OC	-13%	x	6%	x	0%	-39%
Cc1ccc(S(=O)(=O)c2nc(Cc3ccccc3)oc2N2CCOCC2)cc1	-18%	9%	1%	6%	-1%	8%
CC(C(=O)Nc1ccccc1-c1ccccc1)N1CCN(C(=O)c2ccccc2)CC1 (stereo not drawn)	26µM*	0%	u	1%	-3%	-39%
O=c1c2sc3ccccc3c2n(Cc2cccc(Cl)c2)c(=O)n1Cc1ccc(F)cc1	6.5µM*	x	10µM*	x	-4%	0%
CC(C)c1ccc(/C=C/C(=O)N2CCCCCC2)cc1	-4%	11%	-27%	7%	0%	0%
Cc1ccc(S(=O)(=O)NC(C)(C)C)cc1C(=O)OC(C)C(=O)NC1CC1 (stereo not drawn)	4%	1%	3%	0%	0%	3%
Cn1c(CNC2CCCCC2)c(C#N)c2ccccc21	-10%	-2%	-20%	-6%	-6%	-4%
COCCOC(=O)c1c(C)nc(SCC(=O)Nc2cccc3ccccc23)c(C#N)c1-c1ccco1	29µM*	-12%	u	0%	6%	-12%
CN(C)N=Nc1ccc(-c2cn(Cc3ccccc3)cn2)cc1	26µM*	-25%	0%	-20%	0%	2%

Screens as filed in PubChem BioAssay.
